Shown are actives, neighbours in structure and some others; about 0.95% of the full set was active somewhere.
A488 fluor = qHTS Assay for Spectroscopic Profiling in A488 Spectral Region; compound autofluorescence, A488 spectral region, dye equivalency; Compound Type: qHTS ECL - MLSMR; 0.1% of 59,000 active; max dye equivalency, M; AID 591, 2007
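Read-out: relative fluorescence at 480/540 nm, expressed as Alexa 488 dye-equivalent concentration from a six-point A488 standard included per plate. Conditions: 100 mM Tris, pH 8.0; 15 min incubation, room temperature.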
Fluorescein autfl = qHTS Assay for Spectroscopic Profiling in Fluorescein Spectral Region; 0.91% of 59,000 active; max fluorescein-equivalent concentration, M; Compound autofluorescence, 480/540 nm, fluorescein-equivalent; active compounds read high; AID 593, 2007; in the data active = max fluorescein-equivalent concentration above about 10 nM; inconclusive = between about 1.1 nM and that limit
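Tris 100 mM pH 8.0; 15 min RT; CCD read, ex 480/em 540 nm. Output: fluorescein-equivalent concentration per compound concentration, from six-point dye series on each plate.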
Rhodamine autofl = qHTS Assay for Spectroscopic Profiling in Rhodamine Spectral Region. AID 594, 2007. 0.05% of 59,000 active. Rhodamine-region fluorescence, 547/598 nm, Tris buffer; active compounds read high. max dye-equivalent concentration, M; in the data active = max dye-equivalent concentration above about 11 nM; inconclusive = between about 1.1 nM and that limit
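qHTS spectral profiling of compounds without any target or enzyme present, in pH 8.0 Tris buffer; plates were read after a 15-minute room-temperature incubation using the rhodamine-region filter set.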
Texas Red fluor = qHTS Assay for Spectroscopic Profiling in Texas Red Spectral Region | AID 587, 2007 | 0.06% of 59,000 active | max dye-equivalent concentration, M | Compound fluorescence, Texas Red channel, 547/618 nm; active compounds read high; in the data active = max dye-equivalent concentration above about 10 nM; inconclusive = between about 1.1 nM and that limit
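Spectral interference profiling: each compound concentration's relative fluorescence, read with a 547 nm excitation and 618 nm emission filter pair, was normalized to a per-plate Texas Red standard curve.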
A647 autofl = qHTS Assay for Spectroscopic Profiling in A647 Spectral Region; Compound fluorescence, A647 channel (570/671 nm), Tris buffer; max dye-equivalent concentration, M; 59,000 tested, under 10 active;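 note: values scaled relative to a standard on each plate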
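Spectral profiling of library compounds in pH 8.0 Tris: 15 min room-temperature incubation, single ex/em pair (570/671 nm), response normalized to Alexa 647 equivalents.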
Resorufin autofl = qHTS Assay for Spectroscopic Profiling in Resorufin Spectral Region | Compound fluorescence, resorufin region 547/598 nm, buffer; active compounds read high | max dye-equivalent concentration, M | 0.04% of 59,000 active
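Dye-equivalent concentration values derive from comparing each well's 547/598 nm fluorescence against resorufin standards included on every plate. Incubation was 15 min at room temperature in 100 mM Tris, pH 8.0.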
* hit, by the source's call; i = inactive; u = inconclusive; ! = not active in a repeat. Unless noted, the rule behind the calls is not given here.

SMILES	A488 fluor	Fluorescein autfl	Rhodamine autofl	Texas Red fluor	A647 autofl	Resorufin autofl
CCCCNc1c(CN)cnc2cc(Cl)ccc12	i	u	i	i	1e-09	i
Cc1ccc(/C=c2\s/c(=C(/C#N)C(=O)N3CCCC3)n(Cc3ccco3)c2=O)s1	u	6.4e-08M*	i	u	1.1e-08	i
Cc1cccn2c(=O)c3cc(C#N)c(=NC(=O)c4ccncc4)n(CCCOC(C)C)c3nc12	i	1.7e-08M*	i	u	3e-09	i
COc1ncc2nc(-c3cn(C)c4ccccc34)c(=O)n(-c3ccccc3)c2n1	i	1.5e-08M*	i	i	6.3e-09	i
CCOc1cc(C2C(C#N)=C(N)OC(C)=C2C(C)=O)cc(Br)c1O (stereo not drawn)	1.2e-08M*	1.9e-07M*	i	i	2.5e-09	i
CCn1cc(C(=O)NCc2ccco2)c(=O)c2cc(S(=O)(=O)N3CCCCCC3)ccc21	i	i	i	i	1e-09	i
O=c1cc(O)cc(/C=C\c2ccc(O)c(O)c2)o1	i	u	i	i	1e-09	i
Cc1ccc(N2C(=O)C3C(C2=O)C(C(=O)c2ccc(Cl)cc2)N2CCCC32)cc1 (stereo not drawn)	u	3.1e-08M*	i	i	3.5e-08	i
CCNc1ncc2nc(-c3ccc(F)cc3)c(=O)n(CCC#N)c2n1	i	u	i	i	3.8e-08	i
c1ccc(N2CCN(c3nc4ccccc4n4nnnc34)CC2)cc1	i	1.9e-08M*	i	i	3.7e-08	i
COc1cc2nc(N3CC=[N+](C(=O)c4ccco4)CC3)nc(N)c2cc1OC	i	i	i	i	5.4e-09	i
NC1=CC(=O)c2cccc3cccc1c23	u	3.6e-08M*	i	i	2.6e-08	i
CC(=O)N1CC=C2C(C#N)=C(N)C(C#N)(C#N)[C@H](c3ccoc3)[C@H]2C1	i	3.1e-08M*	i	i	6.1e-08	i
O=C1O[C@@H]([C@@H](O)CO)[C@@H](O)[C@H]1O	i	u	i	u	1e-09	i
N=c1c(C(=O)NCc2ccc3c(c2)OCO3)cc2c(=O)n3ccccc3nc2n1Cc1cccnc1	i	u	i	i	4.4e-08	i
O=C(/C=C\c1ccc(O)c(O)c1)OCCc1ccccc1	i	u	i	i	4.1e-08	i
COc1ccc(C2CNC(=O)C2)cc1OC1CCCC1 (stereo not drawn)	i	1.1e-08M*	i	i	1.3e-09	i
N#CCCn1c(=O)c(-c2cccs2)nc2cnc(Nc3ccccc3)nc21	i	u	i	i	1e-09	i
COc1ccc2cc(C(c3nnnn3CCc3ccccc3)N3CCC(O)CC3)c(=O)[nH]c2c1 (stereo not drawn)	i	1.4e-08M*	2.4e-08M*	4.1e-08M*	1.2e-09	1.3e-08M*
COC(=O)[C@@H](NC(=O)c1cc(-c2ccccc2)nc2ccccc12)c1ccccc1	i	i	i	i	9.2e-09	i
CCCCCC[C@@H]([C@H](C)O)n1cnc2c(N)ncnc21	i	u	i	u	1.2e-09	i
Cc1ccc(S(=O)(=O)c2cc3c(=O)n4ccccc4nc3n(Cc3ccco3)c2=N)cc1	i	1.5e-08M*	i	u	7.5e-09	i
O=[N+]([O-])c1ccc2c(N=Nc3ccc4ccccc4c3O)c(O)cc(S(=O)(=O)O)c2c1	i	u	i	i	6.3e-08	i
CCCCCCc1cc2cc(-c3nnc(-c4ccccc4O)o3)c(=O)oc2cc1O	i	2.6e-08M*	i	i	4.3e-08	i
O=C(Cn1cc(C(=O)COc2ccccc2)c2ccccc21)NCc1ccco1	i	1.5e-08M*	i	i	1.1e-08	i
SMILES	A488 fluor	Fluorescein autfl	Rhodamine autofl	Texas Red fluor	A647 autofl	Resorufin autofl
COc1ccc(CCNC[C@H](O)c2ccc(O)cc2)cc1OC	i	u	i	i	4.6e-09	i
CCN1CC=C2C(C1)C(c1ccc(Cl)s1)C(C#N)=C(N)C2(C#N)C#N (stereo not drawn)	u	8.6e-08M*	i	i	1e-09	i
Cc1ccc2[nH]c3c(c2c1)CN(C(=O)CN1CCSCC1)CC3	i	u	i	u	1.5e-09	i
COc1ccc(-c2coc3cc(O[C@@H]4O[C@@H](CO)[C@@H](O)[C@@H](O)[C@H]4O)cc(O)c3c2=O)cc1	i	i	i	i	5.2e-09	i
CCN(CC)c1ccc2cc(-c3nnc(-c4ccncc4)o3)c(=O)oc2c1	4.8e-08M*	1e-06M*	i	i	1.2e-08	i
COc1cc(-c2ccc(N=Nc3ccc4c(S(=O)(=O)O)cc(S(=O)(=O)O)c(N)c4c3O)c(OC)c2)ccc1N=Nc1ccc2c(S(=O)(=O)O)cc(S(=O)(=O)O)c(N)c2c1O	i	u	i	u	2.3e-09	i
CN(C)c1ccc(N/C=C/C(=O)c2ccccc2)cc1	i	1.4e-08M*	i	i	1.2e-08	i
Cc1nc2nc(-c3cccs3)cn2nc1C	u	6e-08M*	i	i	3.1e-09	i
CCOc1ccc(C2C=C(c3ccc(F)cc3)Nc3ncnn32)cc1 (stereo not drawn)	i	u	i	u	4.8e-09	i
COCCNC(=O)c1cc2c(=O)n3cccc(C)c3nc2n(Cc2ccncc2)c1=N	i	i	i	i	1.6e-08	i
COc1ccc(-n2c(=O)c(-c3cccs3)nc3cnc(Nc4cccc(OC)c4)nc32)cc1	i	u	i	i	1.7e-09	i
C1=C(c2ccc(-c3ccccc3)cc2)Nc2ncnn2C1c1ccco1 (stereo not drawn)	u	1.4e-07M*	i	i	3.6e-09	i
CC(C)OC(=O)c1nn2c(C(F)(F)F)cc(-c3ccc(Br)o3)nc2c1Br	i	1.6e-08M*	i	i	5.3e-08	i
Cc1cccc(N=c2oc3cc(O)ccc3cc2C(N)=O)c1	i	1.2e-08M*	i	i	1.9e-08	i
CN1CCc2c(sc(/N=C/c3cccs3)c2C(N)=O)C1	i	1.1e-08M*	i	u	1.6e-09	i

Assay outcomes (PubChem)
